Sampled rows, rich in hits. Any-hit rate of the full collection: about 3.6%.
aSyn rescue: qHTS of alpha-syn Inhibitors | AID 652106, 2013 | 370,000 tested, 0.14% active | Potency, µM (series often up to 46.1 µM), for inactives: at the top dose growth rescue (activation), usual class: activators | Yeast expressing alpha-synuclein, growth rescue, BacTiter-Glo, 24 h; note: % of control where 0% means no effect; nearly all actives have a fitted effect of over 65% in size
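Galactose-induced alpha-syn yeast (OD600=0.02, raffinose-pregrown) + pinned cpd, 24 hr, 30 deg C; growth by BacTiter-Glo luminescence. Growth restoration scores as activation.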
Mm-Cpn inhibitor: Inhibitors of TCP-1 ring complex (TRiC) of Methanococcus maripaludis (MmCpn): qHTS; Potency, µM (top dose mostly 76.9 µM), for the others: top-dose activity, negative = inhibition, most hits filed as inhibitors; 330,000 tested, 0.031% active; purified Mm-Cpn ATPase, ADP Transcreener TR-FRET; Chaperonin Mm-Cpn (Methanococcus maripaludis); note: % is set by controls: 0 for no effect and ±100 for the full control effect; nearly all actives have a fitted effect of over 80% in size
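25 nM Mm-CPN + cpd, 10 min 37°C; + 10 uM ATP, 30 min 37°C; buffer 30 mM Tris pH 7.4, 100 mM KCl, 5 mM MgCl2, 1 mM DTT; Transcreener ADP HTRF detection 30 min RT.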
ClpP mod: qHTS Assay for Activators of ClpP | purified B. subtilis ClpP, FRET peptide cleavage, 20 min | ATP-dependent Clp protease proteolytic subunit (Bacillus subtilis (strain 168)), P80244 | 340,000 tested, 1.9% active | Potency, µM (series often up to 57.5 µM), without a hit: top-dose activity change, negative = active; active = well fitted falling curve with a large enough effect; inconclusive = small, poorly fitted or top-dose-only effect; inactive = no such curve, though single readings can be large or run the other way; note: the source files actives as falling curves though it sought activators and does not explain the sign; nearly all actives have a fitted effect of over 65% in size
Target sequence (P80244 whole entry, looked up): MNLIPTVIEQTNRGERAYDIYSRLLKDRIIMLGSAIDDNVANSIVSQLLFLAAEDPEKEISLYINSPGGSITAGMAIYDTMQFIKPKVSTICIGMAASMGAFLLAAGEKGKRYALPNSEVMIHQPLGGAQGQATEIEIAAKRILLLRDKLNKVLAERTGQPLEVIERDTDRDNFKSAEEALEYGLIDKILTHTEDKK
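Purified B. subtilis ClpP, 10 microg/mL final in Tris/HCl pH8 with KCl, BSA, glycerol and Tween-20, cleaved an Abz/nitrotyrosine-quenched decapeptide. Fluorescence (ex 320, em 430) was read at 0 and 20 min at room temperature. Delta was normalized to 5.8 microM ADEP and DMSO/no-enzyme controls.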
TDP-43 yeast inh: qHTS of TDP-43 Inhibitors; TDP-43 expressing yeast growth rescue, BacTiter-Glo, 24 h; 410,000 tested, 1.8% active; Potency, µM (doses to about 46.1 µM), for the others: at the top dose growth rescue (activation), hits mostly activators; note: % of control where 0% means no effect; nearly all actives have a fitted effect of over 50% in size
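Galactose-induced TDP-43 yeast, OD600=0.02, compound pinned; 24 hr, 30 deg C; BacTiter-Glo luminescence for growth. Inhibitors of TDP-43 toxicity read as activators.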
FUS yeast rescue: qHTS for Suppressors of FUS Proteinopathy: Primary screen using FUS-linked yeast assay; Potency, µM (highest dose often 76.6 µM), hits mostly activators; S. cerevisiae FUS-expressing, growth rescue, OD600, 24 h; 390,000 tested, 0.24% active;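 note: plate controls were DMSO vehicle for no effect and reference control for full effect; nearly all actives have a fitted effect of over 55% in size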
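Quantitative HTS measuring growth restoration of FUS-toxic yeast. Galactose-induced cells (OD 0.005) were exposed 24hr at 30C to compounds at several concentrations, then absorbance at 600 nm was recorded.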
Abeta yeast res: qHTS for compounds that reverse cellular toxicity of Amyloid beta (A-beta) peptide in yeast: Primary Screen; yeast expressing A-beta42, growth rescue, OD600, 48 h; response scale: 0% DMSO, 100% iron-clioquinol control; Potency, µM (top dose mostly 46.1 µM), actives largely listed as activators; 410,000 tested, 0.063% active; AID 1347071, 2019; note: nearly all actives have a fitted effect of over 55% in size
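Yeast A-beta toxicity model in growth medium with pinned compounds, 48 h at 30 C; growth read as absorbance at 600 nm. Normalized to FeCl3/clioquinol equimolar mix (positive) and DMSO (negative).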
Starred values were filed as active, the others as inactive; i = inactive; ? = inconclusive; . = not tested or not shown; [ ] = another dose, or the depositor's remark. Unless noted, calls come from the whole dose curve; as a rule, active = well fitted curve in the direction sought with a large enough effect; inconclusive = small, poorly fitted or top-dose-only effect, or another doubt; inactive = no such curve, though single readings can be large; an effect the other way counts as inactive or inconclusive. Potency is the fitted concentration of half-maximal effect.

SMILES	aSyn rescue	Mm-Cpn inhibitor	ClpP mod	TDP-43 yeast inh	FUS yeast rescue	Abeta yeast res
COc1ccc2c(c1)[nH]c1c(Cl)ncnc12	?	0%	.	11µM*	i	i
CC1=CC(C)C2C(=O)N(O)C(=O)C2C1 (stereo not given)	0%	-3%	-5%	6%	i	i
O=C(CCl)N1c2ccccc2Oc2ccc3ccccc3c21	-43%	.	.	?	?	i
Cc1ccc(-n2ncc3c(NC4CCCCCC4)ncnc32)cc1Cl	.	.	32µM*	?	i	i
CCOC(=O)CC(NS(=O)(=O)c1cc(-c2cc(C)no2)ccc1C)c1ccc(C)cc1 (stereo not given)	.	.	-4%	?	?	i
Cc1ccc(-n2ncc3c(NCCCn4ccnc4)ncnc32)c(C)c1	3%	1%	-14%	9%	i	i
Cc1ccc(NC(=S)NC(=O)c2cncc(Br)c2)c(C)c1	-11%	.	1%	6%	i	?
CCOC(=O)CCSCC(=O)N1N=C(c2cccs2)CC1c1ccc(C)cc1 (stereo not given)	0%	-4%	28µM*	6%	i	i
CN(C)c1ccc2c(=O)c3ccccc3oc2n1	?	.	5%	16µM*	i	i
COc1ccc(C(O)c2nc(-c3ccc(C)c(C)c3)cs2)cc1 (stereo not given)	10µM*	.	-8%	?	i	i
CN1CCC(OC(=O)COc2ccc(Br)cc2)CC1	-1%	1%	.	11%[9.22 µM]	i	i
Cc1cccc2cc(C#N)c(NCCNS(=O)(=O)c3ccc4c(c3)OCCO4)nc12	25%	0%	32µM*	12%	i	i
O=C(Nc1cccc(S(=O)(=O)N2CCCCC2)c1)[C@@H]1CCCN1S(=O)(=O)c1ccccc1C(F)(F)F	0%	.	1%	-22%	25µM*	i
Nc1c(C(=O)Nc2ccccc2F)sc2nc(-c3ccco3)ccc12	0%	-10%	28µM*	-21%	i	i
COc1cccc(CN2CCC2(C)C(=O)Nc2cccc3cccnc23)c1F (stereo not given)	-11%	.	28µM*	0%	i	i
O=C(N/N=C/c1cn(-c2ccccc2)nc1-c1cccs1)c1ccc(Cl)cc1	-6%	-8%	32µM*	-17%	.	i
O=S(=O)(c1ccc(Cl)cc1)c1nc(-c2cccs2)oc1N1CCCCC1	.	.	-14%	0%	i	i
Cc1cccc(C)c1OCCn1c(C2CC(=O)N(c3cccc(Cl)c3)C2)nc2ccccc21 (stereo not given)	.	.	-9%	-2%	i	i
OCCC1CN(CCCc2ccccc2)CCN1Cc1ccc(F)cc1 (stereo not given)	-7%	-1%	32µM*	1%	i	i
Cc1occc1C(=O)N/N=C/C(Br)=C/c1ccccc1	-14%	-5%	.	14µM*	i	i
COc1ccc(Nc2oc(/C=C/c3ccc(OC)c(OC)c3)nc2C#N)cc1	.	.	?	28%	i	i
COc1cccc(-c2cc(C(=O)Nc3ccncc3)c3ccccc3n2)c1	0%	-2%	13µM*	-7%	i	i
CCOC(=O)C1CCN(S(=O)(=O)c2ccc(NC(=O)OC)cc2)CC1	-13%	0%	-3%	1%	i	i
O=C(c1cc(-c2cccs2)nc2ccccc12)N1CCN(S(=O)(=O)c2cccc(F)c2)CC1	5%	?	28µM*	-5%	?	i
COc1cc2cc(C(c3nnnn3C(C)(C)C)N3CCc4ccccc43)c(=O)[nH]c2cc1OC (stereo not given)	10%	-1%	17%	-22%	28µM*	i
SMILES	aSyn rescue	Mm-Cpn inhibitor	ClpP mod	TDP-43 yeast inh	FUS yeast rescue	Abeta yeast res
O=c1oc2ccccc2cc1-c1nc(-c2ccccc2)no1	1%	0%	28µM*	-17%	i	i
Cc1ccc(NC(=O)Cn2cc(C(=O)c3ccco3)c3ccccc32)cc1	.	.	-5%	17%	i	i
N#Cc1ccc(NC(=O)C2Cc3ccccc3CN2S(=O)(=O)c2ccc(F)cc2)cc1 (stereo not given)	.	.	-2%	?	i	i
CCCCCC(=O)Nc1cccc(S(=O)(=O)NC2=NCCC2)c1	1%	1%	35µM*	16%	.	i
CCCCN1CCN(C(=O)C2CCCN(C(=O)c3ccc4c(c3)NC(=O)CS4)C2)CC1 (stereo not given)	.	.	.	.	i	.
Cc1ccc2nc(SCC(=O)N3CCC(C)CC3)nc(=O)n2c1	6%	0%	-10%	-28%	.	i
Cc1c2n(c3ccccc13)CC/C2=N\O	4%	-6%	-4%	11µM*	i	i
CCCC1=Nc2cc(C(=O)NCCc3ccccc3)ccc2Sc2ccc(C)cc21	.	.	-2%	-5%	i	i
CCOC(=O)c1nc2nc(-c3cccs3)cc(C(F)(F)F)n2n1	0%	-3%	?	15%	.	i
CCOC(=O)c1c(C)nc(C)c(C(=O)OCC)c1-c1cccc(N)c1	-7%	-3%	.	-1%	i	i
CCc1ccc(C(=O)Nc2cccc(-c3nc4cc(C(C)C)ccc4o3)c2)cc1	-7%	.	25µM*	21%	i	i
O=C(C[n+]1ccccc1Cl)c1ccc(O)c(O)c1	19%	.	0%	.	.	.
COCc1cc(C)nc(N2CCN(Cc3ccccc3)CC2)c1C#N	-5%	1%	-20%	10%	i	i
COC(=O)c1ccc2nc(-c3ccccc3)c(Cc3ccccc3OC)n2c1	-6%	.	?	35µM*	i	i
O=C(CN1C(=O)C(=O)N(Cc2ccco2)C1=O)c1c[nH]c2ccccc12	-5%	-5%	-3%	-15%	i	i
COc1ccc(N2CCN(C(=O)CCn3c(=O)c4cccn4c4cccnc43)CC2)cc1	.	.	-2%	-8%	i	i
CCCSC1=NC2(CCN(C(=O)NC3CCCCC3)CC2)N=C1c1ccc(Cl)cc1	.	.	0%	24%	i	i
Cc1cc(C(=O)NCCc2ccc(Cl)cc2)c2c(C)nn(-c3ccccc3)c2n1	-6%	.	17%	-4%	i	i

Source: PubChem
